The first experiment has as its target T1, ELK3 (Homo sapiens, UniProt P41970 1-407).
T1 sequence: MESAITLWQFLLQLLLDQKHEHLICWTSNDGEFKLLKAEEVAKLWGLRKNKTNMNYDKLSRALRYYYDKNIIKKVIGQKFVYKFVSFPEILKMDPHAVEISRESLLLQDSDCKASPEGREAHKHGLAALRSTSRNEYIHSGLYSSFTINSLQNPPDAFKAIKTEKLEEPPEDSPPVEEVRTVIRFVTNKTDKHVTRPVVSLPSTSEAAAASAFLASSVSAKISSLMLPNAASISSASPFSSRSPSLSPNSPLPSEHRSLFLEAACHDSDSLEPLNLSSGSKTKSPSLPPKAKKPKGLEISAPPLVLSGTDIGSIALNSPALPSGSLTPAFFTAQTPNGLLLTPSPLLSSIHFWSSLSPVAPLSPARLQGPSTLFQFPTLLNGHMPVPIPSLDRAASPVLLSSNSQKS
As to the kind of experiment: DAPPL (digital affinity profiling via proximity ligation, sequencing); 10 mM Tris-HCl pH 7.5, 50 mM NaCl, 1 mM DTT, 4% glycerol, room temperature, 30 min; GST-TFs on glutathione beads, 16-mer random dsDNA library, 0.1% formaldehyde crosslink after washing; high values mean tight binding. To be noted: protein: recombinant; tags: N-terminal GST; dsDNA, one strand shown. The method in brief: (§1)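 The binding signal reported is, for every hexamer, its read frequency for a factor over its read frequency for the tag-only sample. Reads came from pools of yeast-expressed, GST-fused human transcription factors on glutathione beads, barcoded with DNA and mixed with that sample, which were incubated with 200 nmole of a random double-stranded 16-mer DNA library in Tris/NaCl/DTT/glycerol buffer at room temperature for 30 min. After washing, the pools were crosslinked with 0.1% formaldehyde, proximity-ligated with BsaI/T4 ligase for 1 h at 37 °C, PCR-amplified and sequenced on an Illumina NextSeq500.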
ETV5, sequence (P41161 whole entry): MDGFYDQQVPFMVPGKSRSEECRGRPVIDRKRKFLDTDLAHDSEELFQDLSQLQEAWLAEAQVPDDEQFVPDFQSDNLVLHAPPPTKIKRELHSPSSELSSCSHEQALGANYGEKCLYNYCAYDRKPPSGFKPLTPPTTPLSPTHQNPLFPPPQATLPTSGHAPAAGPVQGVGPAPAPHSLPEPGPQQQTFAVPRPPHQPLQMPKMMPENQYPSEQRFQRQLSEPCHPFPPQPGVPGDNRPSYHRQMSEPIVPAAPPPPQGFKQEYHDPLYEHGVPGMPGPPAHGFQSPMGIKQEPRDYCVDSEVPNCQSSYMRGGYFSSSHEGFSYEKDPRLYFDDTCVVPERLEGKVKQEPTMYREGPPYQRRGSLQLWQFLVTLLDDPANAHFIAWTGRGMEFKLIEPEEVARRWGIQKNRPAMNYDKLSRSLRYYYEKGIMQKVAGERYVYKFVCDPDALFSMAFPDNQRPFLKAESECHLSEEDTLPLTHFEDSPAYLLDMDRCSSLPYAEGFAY
On to TTTGTG, for which the binding signal was 1.17 fold enrichment (6-mer frequency, TF over GST control).

In the case of AATTCA, the binding signal is 1.47 fold enrichment (6-mer frequency, TF over GST control).

With TTGCTC, the binding signal is 1.01 fold enrichment (6-mer frequency, TF over GST control).

As for CTAAAC, the binding signal was 1.2 fold enrichment (6-mer frequency, TF over GST control).

As for TAGGCT, the binding signal is 1.26 fold enrichment (6-mer frequency, TF over GST control).

As for CCTCTG, the binding signal was 1.58 fold enrichment (6-mer frequency, TF over GST control).

On to TGTCTA, for which the binding signal was 1.36 fold enrichment (6-mer frequency, TF over GST control).

In the case of TTCACC, the binding signal was 1.32 fold enrichment (6-mer frequency, TF over GST control).

As to ATCTAC, the binding signal was 1.27 fold enrichment (6-mer frequency, TF over GST control).

On to CACTAT, for which the binding signal was 1.24 fold enrichment (6-mer frequency, TF over GST control).

For TAATCC, the binding signal was 1.35 fold enrichment (6-mer frequency, TF over GST control).

For the sequence AAAGAT, the binding signal is 1.13 fold enrichment (6-mer frequency, TF over GST control).

For CGTCTT, the binding signal was 1.28 fold enrichment (6-mer frequency, TF over GST control).

Take ACTGAA: the binding signal is 1.09 fold enrichment (6-mer frequency, TF over GST control).

For CTCCGC, the binding signal is 1.5 fold enrichment (6-mer frequency, TF over GST control).

Take CAACTC: the binding signal is 1.3 fold enrichment (6-mer frequency, TF over GST control).

As to TACAAT, the binding signal is 1.21 fold enrichment (6-mer frequency, TF over GST control).

In the case of CCATCT, the binding signal is 1.28 fold enrichment (6-mer frequency, TF over GST control).

With TCCCCG, the binding signal is 1.13 fold enrichment (6-mer frequency, TF over GST control).

For the sequence ACTCTA, the binding signal is 1.38 fold enrichment (6-mer frequency, TF over GST control).

With CCCTCC, the binding signal was 1.37 fold enrichment (6-mer frequency, TF over GST control).

Turning to ATATTC, the binding signal was 1.14 fold enrichment (6-mer frequency, TF over GST control).

On to CGCTTA, for which the binding signal was 1.15 fold enrichment (6-mer frequency, TF over GST control).

Turning to ACGTTA, the binding signal was 1.3 fold enrichment (6-mer frequency, TF over GST control).

With GCCTTT, the binding signal is 1.27 fold enrichment (6-mer frequency, TF over GST control).

As to TTCGAG, the binding signal was 1.3 fold enrichment (6-mer frequency, TF over GST control).

CTGAGC: the binding signal is 1.18 fold enrichment (6-mer frequency, TF over GST control).

For the sequence AATTCT, the binding signal is 1.38 fold enrichment (6-mer frequency, TF over GST control).

Turning to CCTGAA, the binding signal was 1.32 fold enrichment (6-mer frequency, TF over GST control).

With TAACTT, the binding signal was 1.27 fold enrichment (6-mer frequency, TF over GST control).

Take CTCATC: the binding signal is 1.47 fold enrichment (6-mer frequency, TF over GST control).

As to TCTCAT, the binding signal is 1.29 fold enrichment (6-mer frequency, TF over GST control).

As to TGATGA, the binding signal was 1.28 fold enrichment (6-mer frequency, TF over GST control).

As for TTAAAT, the binding signal is 1.25 fold enrichment (6-mer frequency, TF over GST control).

On to TTTCAA, for which the binding signal was 1.33 fold enrichment (6-mer frequency, TF over GST control).

In the case of ATATGG, the binding signal is 1.25 fold enrichment (6-mer frequency, TF over GST control).

Regarding ACTTGG, the binding signal was 1.29 fold enrichment (6-mer frequency, TF over GST control).

As for CACATT, the binding signal was 1.13 fold enrichment (6-mer frequency, TF over GST control).

Turning to TCCTGA, the binding signal was 1.54 fold enrichment (6-mer frequency, TF over GST control).

The target of another experiment is T2, FEV (Homo sapiens, UniProt Q99581 1-238).
T2 sequence: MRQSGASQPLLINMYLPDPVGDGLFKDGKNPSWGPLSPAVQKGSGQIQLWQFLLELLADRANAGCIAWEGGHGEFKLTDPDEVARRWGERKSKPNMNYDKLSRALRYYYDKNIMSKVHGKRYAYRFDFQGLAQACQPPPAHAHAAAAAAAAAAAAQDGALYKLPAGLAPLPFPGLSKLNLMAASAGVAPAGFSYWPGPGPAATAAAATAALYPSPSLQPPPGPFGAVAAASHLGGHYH
Described as above. The following applies: protein: recombinant; tags: N-terminal GST; dsDNA, one strand shown. The method, boiled down:
as §1
Consider TTTGTG, for which the binding signal is 1.23 fold enrichment (6-mer frequency, TF over GST control).

In the case of AATTCA, the binding signal was 1.24 fold enrichment (6-mer frequency, TF over GST control).

For the sequence TTGCTC, the binding signal is 1.25 fold enrichment (6-mer frequency, TF over GST control).

As to CTAAAC, the binding signal is 1.21 fold enrichment (6-mer frequency, TF over GST control).

In the case of TAGGCT, the binding signal is 1.25 fold enrichment (6-mer frequency, TF over GST control).

CCTCTG: the binding signal was 1.48 fold enrichment (6-mer frequency, TF over GST control).

TGTCTA: the binding signal was 1.14 fold enrichment (6-mer frequency, TF over GST control).

As to TTCACC, the binding signal is 1.39 fold enrichment (6-mer frequency, TF over GST control).

On to ATCTAC, for which the binding signal was 1.33 fold enrichment (6-mer frequency, TF over GST control).

Take CACTAT: the binding signal is 1.21 fold enrichment (6-mer frequency, TF over GST control).

For TAATCC, the binding signal was 1.24 fold enrichment (6-mer frequency, TF over GST control).

Regarding AAAGAT, the binding signal is 1.15 fold enrichment (6-mer frequency, TF over GST control).

Turning to CGTCTT, the binding signal was 1.33 fold enrichment (6-mer frequency, TF over GST control).

As to ACTGAA, the binding signal is 1.19 fold enrichment (6-mer frequency, TF over GST control).

Consider CTCCGC, for which the binding signal was 1.43 fold enrichment (6-mer frequency, TF over GST control).

Consider CAACTC, for which the binding signal is 1.23 fold enrichment (6-mer frequency, TF over GST control).

In the case of TACAAT, the binding signal is 1.29 fold enrichment (6-mer frequency, TF over GST control).

Take CCATCT: the binding signal is 1.27 fold enrichment (6-mer frequency, TF over GST control).

On to TCCCCG, for which the binding signal was 1.17 fold enrichment (6-mer frequency, TF over GST control).

As to ACTCTA, the binding signal was 1.45 fold enrichment (6-mer frequency, TF over GST control).

Regarding CCCTCC, the binding signal is 1.51 fold enrichment (6-mer frequency, TF over GST control).

As to ATATTC, the binding signal was 1.19 fold enrichment (6-mer frequency, TF over GST control).

For the sequence CGCTTA, the binding signal is 1.2 fold enrichment (6-mer frequency, TF over GST control).

ACGTTA: the binding signal was 1.13 fold enrichment (6-mer frequency, TF over GST control).

GCCTTT: the binding signal was 1.41 fold enrichment (6-mer frequency, TF over GST control).

TTCGAG: the binding signal is 1.21 fold enrichment (6-mer frequency, TF over GST control).

Take CTGAGC: the binding signal is 1.21 fold enrichment (6-mer frequency, TF over GST control).

For AATTCT, the binding signal was 1.29 fold enrichment (6-mer frequency, TF over GST control).

For CCTGAA, the binding signal is 1.4 fold enrichment (6-mer frequency, TF over GST control).

With TAACTT, the binding signal was 1.51 fold enrichment (6-mer frequency, TF over GST control).

Turning to CTCATC, the binding signal is 1.34 fold enrichment (6-mer frequency, TF over GST control).

As to TCTCAT, the binding signal was 1.27 fold enrichment (6-mer frequency, TF over GST control).

In the case of TGATGA, the binding signal was 1.25 fold enrichment (6-mer frequency, TF over GST control).

With TTAAAT, the binding signal was 1.16 fold enrichment (6-mer frequency, TF over GST control).

Turning to TTTCAA, the binding signal is 1.34 fold enrichment (6-mer frequency, TF over GST control).

Consider ATATGG, for which the binding signal was 1.25 fold enrichment (6-mer frequency, TF over GST control).

ACTTGG: the binding signal is 1.17 fold enrichment (6-mer frequency, TF over GST control).

On to CACATT, for which the binding signal is 1.18 fold enrichment (6-mer frequency, TF over GST control).

On to TCCTGA, for which the binding signal is 1.31 fold enrichment (6-mer frequency, TF over GST control).

The next experiment concerns the target ETV5 (Homo sapiens, UniProt P41161 1-510). The experiment is described as above. To be noted: protein: recombinant; tags: N-terminal GST; dsDNA, one strand shown. The method in brief:
as §1
Consider TTTGTG, for which the binding signal was 1.17 fold enrichment (6-mer frequency, TF over GST control).

AATTCA: the binding signal was 1.34 fold enrichment (6-mer frequency, TF over GST control).

For the sequence TTGCTC, the binding signal is 1.41 fold enrichment (6-mer frequency, TF over GST control).

Take CTAAAC: the binding signal is 1.18 fold enrichment (6-mer frequency, TF over GST control).

As for TAGGCT, the binding signal was 1.19 fold enrichment (6-mer frequency, TF over GST control).

With CCTCTG, the binding signal is 1.56 fold enrichment (6-mer frequency, TF over GST control).

For the sequence TGTCTA, the binding signal is 1.24 fold enrichment (6-mer frequency, TF over GST control).

Regarding TTCACC, the binding signal was 1.33 fold enrichment (6-mer frequency, TF over GST control).

On to ATCTAC, for which the binding signal is 1.25 fold enrichment (6-mer frequency, TF over GST control).

On to CACTAT, for which the binding signal was 1.2 fold enrichment (6-mer frequency, TF over GST control).

As for TAATCC, the binding signal was 1.3 fold enrichment (6-mer frequency, TF over GST control).

Regarding AAAGAT, the binding signal is 1.25 fold enrichment (6-mer frequency, TF over GST control).

For the sequence CGTCTT, the binding signal was 1.37 fold enrichment (6-mer frequency, TF over GST control).

In the case of ACTGAA, the binding signal is 1.19 fold enrichment (6-mer frequency, TF over GST control).

On to CTCCGC, for which the binding signal is 1.52 fold enrichment (6-mer frequency, TF over GST control).

CAACTC: the binding signal was 1.22 fold enrichment (6-mer frequency, TF over GST control).

As for TACAAT, the binding signal is 1.3 fold enrichment (6-mer frequency, TF over GST control).

Regarding CCATCT, the binding signal is 1.29 fold enrichment (6-mer frequency, TF over GST control).

For TCCCCG, the binding signal is 1.22 fold enrichment (6-mer frequency, TF over GST control).

ACTCTA: the binding signal was 1.48 fold enrichment (6-mer frequency, TF over GST control).

Take CCCTCC: the binding signal was 1.48 fold enrichment (6-mer frequency, TF over GST control).

Take ATATTC: the binding signal was 1.27 fold enrichment (6-mer frequency, TF over GST control).

For the sequence CGCTTA, the binding signal is 1.29 fold enrichment (6-mer frequency, TF over GST control).

Regarding ACGTTA, the binding signal was 1.11 fold enrichment (6-mer frequency, TF over GST control).

Take GCCTTT: the binding signal is 1.25 fold enrichment (6-mer frequency, TF over GST control).

On to TTCGAG, for which the binding signal was 1.28 fold enrichment (6-mer frequency, TF over GST control).

Turning to CTGAGC, the binding signal is 1.12 fold enrichment (6-mer frequency, TF over GST control).

As to AATTCT, the binding signal is 1.28 fold enrichment (6-mer frequency, TF over GST control).

Take CCTGAA: the binding signal was 1.38 fold enrichment (6-mer frequency, TF over GST control).

Regarding TAACTT, the binding signal was 1.45 fold enrichment (6-mer frequency, TF over GST control).

In the case of CTCATC, the binding signal was 1.34 fold enrichment (6-mer frequency, TF over GST control).

Turning to TCTCAT, the binding signal was 1.39 fold enrichment (6-mer frequency, TF over GST control).

Turning to TGATGA, the binding signal is 1.32 fold enrichment (6-mer frequency, TF over GST control).

As to TTAAAT, the binding signal is 1.2 fold enrichment (6-mer frequency, TF over GST control).

In the case of TTTCAA, the binding signal was 1.29 fold enrichment (6-mer frequency, TF over GST control).

As for ATATGG, the binding signal was 1.3 fold enrichment (6-mer frequency, TF over GST control).

Take ACTTGG: the binding signal was 1.21 fold enrichment (6-mer frequency, TF over GST control).

As for CACATT, the binding signal was 1.19 fold enrichment (6-mer frequency, TF over GST control).

On to TCCTGA, for which the binding signal was 1.53 fold enrichment (6-mer frequency, TF over GST control).

For the origin of these results see PMC7862700, “An all-to-all approach to the identification of sequence-specific readers for epigenetic DNA modifications on cytosine”.
